PMC12864922, “TDP-43 directly inhibits mRNA accumulation in neurites through modulation of mRNA stability”
Over roughly 9,900 sequences, “r (bound/input frequency ratio)” has its median near 0.7; the highest 2% begin near 6.5. What follows is part of a selection rich in the highest values, with near analogues and random picks from the rest.

B1: ENSMUSG00000029636.202|Wasf3|244:248 (ssRNA)
RNA: GGGAGUUCUACAGUCCGACGAUCGCUUCGAUAUCCGCAUGCUAACCAAAUGGCGAUUCCAUAGUCCUGGCUGAGGCAGGGGCUCAAAGUCCAGUGUCUGCUUUGCAAUUCUGGAAGGACAGCUGCUUAUUUAAAUAAGUCUGUGAUAUCCGCAGGCUUGGGUUACAGGGAGGACCUUGCAGAGGGACCAGGACACUGCCUUCCCUUAGGUGCAUUAUUUACGUGGCCUGCAGCUCUUAAUAUCUCUCACUGUUUAUGAAAAGAAAGAUUCAGAUCCGGGGUGACAUACACACAGUUGACAGGGCUCUUGCGGUCGCACUAGUGUGGAAUUCUCGGGUGUCAAGG
B2: ENSMUSG00000061578.835|Ksr2|29:33;71:75;146:150 (ssRNA)
RNA: GGGAGUUCUACAGUCCGACGAUCGCUUCGAUAUCCGCAUGCUAAAGGGCUCAGUCCAUAGCUGCCUGACUCACACAUUCUAGGCCUUUCUUGAGGCAAGUGUUCAUCAUGAUACACACAGGGUGAGGAGGAGUUUCUUCAUGGCAAACAGGAAGCAAAGAGCAAUACAGGAAAAGGUCAGGGGUGAGAACACACAUUGCCACUUCCUCCAGCUAGGACCUUUGAGCAUCACAUUGUGAAGCCAUCCAGGGACUUGGGGGUUAGGUCAGAGGUAUCAAUACAUCUCCGGAAACAUCGUCACAGACUCUUGCGGUCGCACUAGUGUGGAAUUCUCGGGUGUCAAGG
B3: ENSMUSG00000004113.468|Cacna1b (ssRNA)
RNA: GGGAGUUCUACAGUCCGACGAUCGCUUCGAUAUCCGCAUGCUAGCAAAAAUUUAUAUUUAACAGUGUUGAGAGAGAGAGAGAGAGAGCGAGAGAGAGAGAGAUCCAGUCAUGCAACACAAAUGGGAUCUACUUUUAAACAACAGUCCUUUGACUAGUUUGCUGCCUGAAUAAUAUUUACAAACUAAACUUUGGAUUCUGCUCUUGUUUCUACAAUGAUUUUUUGUAUAAAGCAAAGUCCUUGGAUUAAAUAAAAACAACCCAAAAAAAAAAUCAAAAUCAAAACCCAGGAUGCAACUGGGUGACUCUUGCGGUCGCACUAGUGUGGAAUUCUCGGGUGUCAAGG
B4: ENSMUSG00000058297.109|Spock2|57:62 (ssRNA)
RNA: GGGAGUUCUACAGUCCGACGAUCGCUUCGAUAUCCGCAUGCUAUGUACACACAGCAAGGCUUACUAUCCGUCUCCUGACAUCCGAAGAGCUCGUCGCAGCACACACUAAUGGCCCUUGGGCUGCACGUGGUUAAGCAUAGCUGUCUCUGUGGCCCAACACAAAGAGGUAAACUUACUUAAAACACAGGGGUUUUGUUGCUGUUUGUUUUUUGUUAGUUUGUUUGUUGAUAAUUGGAUUGAGGAGUUAAUCCUCUGUCACAAUGUCAAAAGCAUGGACAUCCCUGAUAGAUUAUCUCUCAACCUCUCUUGCGGUCGCACUAGUGUGGAAUUCUCGGGUGUCAAGG
B5: ENSMUSG00000028439.270|Fam219a|220:224 (ssRNA)
RNA: GGGAGUUCUACAGUCCGACGAUCGCUUCGAUAUCCGCAUGCUAAGCUGAGGCUGUAGCUCAGUGAGAUGGUGGCUCUCCCAUGGCUGAAGACAAGUGCAAGCAGAGAGAGCCUCAGGCUGCUGGGCCUCGGACCCACGAGCCUCCUCUCACUGAGCCAGUGCGGCCAGAGUGUCUCUCCUUCAGGCGCCCCACAUGCCAGCAUUUCCACCCUCUGGAUUCUCCUCACAUGUCACUCUCCAGGUGCCGGGGCCUAGAGUGGGCCACACAGAAGGAGGAGUGGGGCUGUUGGCUUAGGAAGGGAACUCUUGCGGUCGCACUAGUGUGGAAUUCUCGGGUGUCAAGG
B6: ENSMUSG00000061578.426|Ksr2 (ssRNA)
RNA: GGGAGUUCUACAGUCCGACGAUCGCUUCGAUAUCCGCAUGCUAGACCACUGACCCGUCCAGACCCUCGCUUCUUACAAUGCCUCUUCUUCUGCCAGACCAGCCACCUGCCCCACUAACACCAAAUGGCUUCUGUCCCUGCUUCACGUUGCAAAUCCUUCAAGACAGAAGUUUCAGAGGGGAUAGUUCCUUCUAACCUUGUACUGGGACAUCAUCUAUGUCCCCAUCCCCAGAGCUGAAUUAGAGACACCAAGUAGCCUCUUGGGUUGUUUUGUGGGGUGUUCCCCUUGCUGGUCAAAGGAGUGCUCUUGCGGUCGCACUAGUGUGGAAUUCUCGGGUGUCAAGG
B7: ENSMUSG00000058297.310|Spock2 (ssRNA)
RNA: GGGAGUUCUACAGUCCGACGAUCGCUUCGAUAUCCGCAUGCUAGCAGCUAGCUACUGGGGACCUUGUGCUGAGGCUUCCAGGACAAAGCCCCAGUCUGGCUCUCCCCCAGCCUCUCAGGGGCACUGGCUGGUCACAUCCACUGAGUAUUGAUCGGUUGGACUUUAGGGAAGAGCCUCCUCCUUCCCAUUCCUUUCUGCCACCCUGGAAUGGCCACCUUAAUCGUCAUCUCCUCGGGGGGAAUACGGAAAUGUCACCAAGCUCCAUAAAGUGCUUCUCAUUCCACGACACAGUUCUGACUCUCCCUCUUGCGGUCGCACUAGUGUGGAAUUCUCGGGUGUCAAGG
B8: ENSMUSG00000090935.19|Synj2bp (ssRNA)
RNA: GGGAGUUCUACAGUCCGACGAUCGCUUCGAUAUCCGCAUGCUAAUUAUUUAGUCACGGAGGAAGAGAUCAACCUGACGAGAGGACCUUCGGGUAAAUGGCCAAGAUCUGAAGAACCUGCUGCACCAAGAUGCUGUAGACCUCUUCCGUAAUGCGGGAUGUGCUGUGUCCCUGAGAGUACAGCACAGGUUACCAGUGCAGAAUGGACCUAUAGUACAUCGAGGUGAAGGAGAGCCAAGUGGAGUUCCUGUAGCUAUGGUGCUGCUACCAGUGUUUGCCCUCACCAUGGUAGCAGUUUGGGCCUUCUCUUGCGGUCGCACUAGUGUGGAAUUCUCGGGUGUCAAGG
B9: ENSMUSG00000061578.1360|Ksr2|254:258 (ssRNA)
RNA: GGGAGUUCUACAGUCCGACGAUCGCUUCGAUAUCCGCAUGCUAAGGCAAGCAACCUUGCCAAGGCAGGCCAGACAGGACAGCCCAGCUUCCCACUCCAGACAUGUUGUUCUUACAUCUCUGACCCAGUGAUCUUUCUAGGGGUCUGUCACAUGUCCCAACAGGUGGACAGCUCUCCAAGUCACCAACCUGAGGAAAAUAUCCCUCCUUGUAAAAAGGCUUUCUCUUUGUAAAUGAUUCUGUUGCCUUUUUCUAAACACAAAGUAUAUAUACCUAUAAAUGCUAUAUAUAUUAUAUAACACAAUCUCUUGCGGUCGCACUAGUGUGGAAUUCUCGGGUGUCAAGG
B10: ENSMUSG00000029636.126|Wasf3 (ssRNA)
RNA: GGGAGUUCUACAGUCCGACGAUCGCUUCGAUAUCCGCAUGCUAUCACUUUCAUGGCUAGCCCUGAUAGCGUUGGGCACCAGUUAGCCAGGCCAUGUUCAAGCUGCCUAGAGUCUGCAGAGCUUGCAUGGCAGAGCGGCCGCAUCUGGUUCCCUCCUACUCCACCCAGUGGAAAAGAGACCUCCACGUUUUAUUUUCUGGGAUCCCUGCUCCUCUGUUCACCAGGGAGUGAGCACAGGUCAGCACCUCACCCCCCUUGCUCUGAAUCAUGGAAGCUUGGCUUUAGCUGAGAGAUGCCACCAGCUCUCUUGCGGUCGCACUAGUGUGGAAUUCUCGGGUGUCAAGG
B11: ENSMUSG00000038916.65|Soga3 (ssRNA)
RNA: GGGAGUUCUACAGUCCGACGAUCGCUUCGAUAUCCGCAUGCUAACCUUUCUUUGUUUUGCACUCUUGAGUCAUAGUUGACUGGCUGACUGUGAAAAAUGGACAAAGUCUCAUAAUUAUUCUGUAGGAAUUGAGUAUUAUUUUACACCUGGAAAAUUUCAGCUGGUUGCAUUUUCAAAUUCAUGUAGAGGCAUUAAUUAUAAGUCAAUGUAGAUGAUUUAUAAAUUAUCUCUGUUAUAAAUUAUGUAGAUUUGUAAGCAUGCUGUUACUCAUGUUAGACAAAAAGGAAAACAUCAAUGUCUAAUCUCUUGCGGUCGCACUAGUGUGGAAUUCUCGGGUGUCAAGG
B12: ENSMUSG00000061578.1302|Ksr2 (ssRNA)
RNA: GGGAGUUCUACAGUCCGACGAUCGCUUCGAUAUCCGCAUGCUAGGGAUUGGCUGUAGUUAAUUAAAAGCACCUGUCUCUGUCAUCUCUGCACCCAACUGAAUCUCCCACCCUCAAGUGUACCUCUCAGGAUAUCCCCAGGCACACGAAGAUGGAAUGGAAAGCCAGUGGGUAUCUCCCACCCACUUAGAUGCUGAUGGCCUGGGACUAUAAACAGGGACAGUUGGGUCUCCUAAGGAAUAGCUUCCAGGUCCAGGAUGCUGGCAUCUCCCAGAGAGAACUCCAUCCCCUGACCACCAAGGCCUCUCUUGCGGUCGCACUAGUGUGGAAUUCUCGGGUGUCAAGG
B13: ENSMUSG00000061578.924|Ksr2 (ssRNA)
RNA: GGGAGUUCUACAGUCCGACGAUCGCUUCGAUAUCCGCAUGCUACAUGAGCCCAGAUAGUCAAAGACUUCAGCACAAGGGUGUUUAGAGUAGGCAGUGUGGAAGUAUCAAUAAGGUUAUUGAGAUGAGGAUUUAGAAAGAUCCAUGUAUAAAAGGUCUAGAAGGAUGAAGAUCUAAAACAAGAAGACUGCAUGUUAACGCUCCUGCCACUGUUGCCCCUUCCUUUACCCUUGGCAGACAUUGCUAAUCAAUCUCAGCACAGUUUCCAACCACAGUCAUAGAACAUUUGCCACAAAGGCCCUGGACUCUUGCGGUCGCACUAGUGUGGAAUUCUCGGGUGUCAAGG

Each binder was assayed against TDP-43 (Homo sapiens, UniProt Q13148 1-414) (assay: RNA Bind-n-Seq with designed 260-mer pool; 25 mM Tris-HCl, 150 mM KCl, 3 mM MgCl2, BSA (printed 500 mg/mL), 20 units/mL SUPERase IN; pH not stated; 500 nM RNA pool, 1 h, 4 C; TDP-43 5, 50, 500 nM; high values mean tight binding). Details: protein: recombinant; tags: SBP (GST cleaved off with PreScission; pGEX-GST-SBP).
Summary of the method: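 In 25 mM Tris-HCl, 150 mM KCl, 3 mM MgCl2, BSA and SUPERase IN, 500 nM of an in vitro-transcribed 260-nt 3′ UTR oligo pool was incubated for 1 h at 4 °C with SBP-tagged TDP-43 (5, 50 or 500 nM) captured on streptavidin beads. RNA remaining after washes was biotin-eluted, reverse transcribed, PCR-amplified and sequenced. Binding, R, is the bound-sample abundance of each oligo, normalized to mapped reads, divided by its abundance in input. Each duplicate used a separate, independent protein batch.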

TDP-43, sequence (Q13148 whole entry): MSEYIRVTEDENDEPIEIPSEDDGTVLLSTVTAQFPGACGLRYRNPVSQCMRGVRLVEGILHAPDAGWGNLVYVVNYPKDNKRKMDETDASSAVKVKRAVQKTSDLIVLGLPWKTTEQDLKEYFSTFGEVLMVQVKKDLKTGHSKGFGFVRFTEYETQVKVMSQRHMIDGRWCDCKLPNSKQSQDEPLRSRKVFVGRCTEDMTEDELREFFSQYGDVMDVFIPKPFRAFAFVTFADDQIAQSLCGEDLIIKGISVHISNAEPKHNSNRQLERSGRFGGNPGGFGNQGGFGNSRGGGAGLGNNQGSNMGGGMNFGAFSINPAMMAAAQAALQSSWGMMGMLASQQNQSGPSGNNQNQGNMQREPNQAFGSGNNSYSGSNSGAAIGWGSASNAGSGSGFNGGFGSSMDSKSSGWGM

Binder | binding signal
B1 | 0.996 R (bound/input frequency ratio)
B2 | 0.305 R (bound/input frequency ratio)
B3 | 0.308 R (bound/input frequency ratio)
B4 | 1.85 R (bound/input frequency ratio)
B5 | 1.33 R (bound/input frequency ratio)
B6 | 1.01 R (bound/input frequency ratio)
B7 | 0.874 R (bound/input frequency ratio)
B8 | 0.919 R (bound/input frequency ratio)
B9 | 0.201 R (bound/input frequency ratio)
B10 | 1.2 R (bound/input frequency ratio)
B11 | 0.077 R (bound/input frequency ratio)
B12 | 0.444 R (bound/input frequency ratio)
B13 | 1.12 R (bound/input frequency ratio)
